Measured values from PubChem BioAssay AID1159580 (chemical genetic matrix, 2015).
Out of some 5,500 compounds screened, about 2,000 (36%) were called active. Roughly 18% stayed inconclusive and do not appear here. Rule as the data show it: active = normalized growth mostly below about 0.91 (no sharp cut-off); inconclusive = no clear call, values can overlap the other calls; inactive = mostly above about 0.92. The list shows a part of the results.

Test: chemical genetic growth profiling, strain panel (AID 1159580);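 also: tested at 20 µM; growth read once vehicle control cultures reached saturation at 30 °C; 1 = growth at the plate median or of vehicle wells; lower values mean less growth of the strain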
Details: growth OD

Compound: CC(=O)Nc1ccc(OC(=O)c2ccccc2O)cc1
- normalized growth (S. cerevisiae deletion strains, locus YJR066W, strain TOR1, active compounds read low): 0.929 (inactive)
- normalized growth (S. cerevisiae deletion strains, locus YJR075W, strain HOC1, active compounds read low): 0.85 (active)
- normalized growth (S. cerevisiae deletion strains, locus YKL009W, strain mrt4, active compounds read low): 0.848 (active)
- normalized growth (S. cerevisiae deletion strains, locus YKL068W, active compounds read low): 0.96 (inactive)
- normalized growth (S. cerevisiae deletion strains, locus YKL085W, strain MDH1 (second series), active compounds read low): 0.95 (inactive)
- normalized growth (S. cerevisiae deletion strains, locus YKL085W, strain MDH1, active compounds read low): 0.95 (inactive)
- normalized growth (S. cerevisiae deletion strains, locus YKL160W, strain elf1, active compounds read low): 0.978 (inactive)
- normalized growth (S. cerevisiae deletion strains, locus YKL190W, strain CNB1, active compounds read low): 0.987 (inactive)
- normalized growth (S. cerevisiae deletion strains, locus YKR001C, strain vps1, active compounds read low): 0.794 (active)
- normalized growth (S. cerevisiae deletion strains, locus YKR026C, strain gcn3, active compounds read low): 0.965 (inactive)
- normalized growth (S. cerevisiae deletion strains, locus YKR091W, strain srl3, active compounds read low): 0.962 (inactive)
- normalized growth (S. cerevisiae deletion strains, locus YLL001W, strain dnm1, active compounds read low): 0.96 (inactive)
- normalized growth (S. cerevisiae deletion strains, locus YLL026W, active compounds read low): 0.978 (inactive)
- normalized growth (S. cerevisiae deletion strains, locus YLL041C, strain sdh2, active compounds read low): 0.995 (inactive)
- normalized growth (S. cerevisiae deletion strains, locus YLR027C, strain aat2, active compounds read low): 0.992 (inactive)
- normalized growth (S. cerevisiae deletion strains, locus YLR039C, strain RIC1, active compounds read low): 0.676 (inactive)
- normalized growth (S. cerevisiae deletion strains, locus YLR058C, strain SHM2, active compounds read low): 0.941 (inactive)
- normalized growth (S. cerevisiae deletion strains, locus YLR102C, strain apc9, active compounds read low): 0.943 (inactive)
- normalized growth (S. cerevisiae deletion strains, locus YLR113W, strain HOG1, active compounds read low): 0.901 (inactive)
- normalized growth (S. cerevisiae deletion strains, locus YLR221C, strain rsa3, active compounds read low): 0.871 (active)
- normalized growth (S. cerevisiae deletion strains, locus YLR258W, strain gsy2, active compounds read low): 0.918 (inactive)
- normalized growth (S. cerevisiae deletion strains, locus YLR262C, strain YPT6 (second series), active compounds read low): 0.972 (inactive)
- normalized growth (S. cerevisiae deletion strains, locus YLR262C, strain YPT6, active compounds read low): 0.733 (inactive)
- normalized growth (S. cerevisiae deletion strains, locus YLR268W, strain sec22, active compounds read low): 0.894 (inactive)
- normalized growth (S. cerevisiae deletion strains, locus YLR320W, strain mms22, active compounds read low): 0.832 (active)
- normalized growth (S. cerevisiae deletion strains, locus YLR330W, strain CHS5, active compounds read low): 0.959 (inactive)
- normalized growth (S. cerevisiae deletion strains, locus YLR342W, strain FKS1 (second series), active compounds read low): 0.938 (inactive)
- normalized growth (S. cerevisiae deletion strains, locus YLR342W, strain FKS1, active compounds read low): 1.01 (inactive)
- normalized growth (S. cerevisiae deletion strains, locus YLR357W, strain rsc2, active compounds read low): 0.929 (inactive)
- normalized growth (S. cerevisiae deletion strains, locus YLR370C, strain arc18, active compounds read low): 0.934 (inactive)
- normalized growth (S. cerevisiae deletion strains, locus YLR371W, strain rom2, active compounds read low): 0.952 (inactive)
- normalized growth (S. cerevisiae deletion strains, locus YLR384C, strain iki3, active compounds read low): 1 (inactive)
- normalized growth (S. cerevisiae deletion strains, locus YLR418C, strain cdc73, active compounds read low): 0.682 (active)
- normalized growth (S. cerevisiae deletion strains, locus YML016C, strain PPZ1, active compounds read low): 0.977 (inactive)
- normalized growth (S. cerevisiae deletion strains, locus YML032C, strain rad52, active compounds read low): 0.897 (active)
- normalized growth (S. cerevisiae deletion strains, locus YML120C, strain ndi1, active compounds read low): 0.951 (inactive)
- normalized growth (S. cerevisiae deletion strains, locus YML124C, strain tub3, active compounds read low): 0.955 (inactive)
- normalized growth (S. cerevisiae deletion strains, locus YMR058W, strain fet3, active compounds read low): 0.939 (inactive)
- normalized growth (S. cerevisiae deletion strains, locus YMR078C, strain ctf18, active compounds read low): 0.935 (inactive)
- normalized growth (S. cerevisiae deletion strains, locus YMR125W, strain sto1, active compounds read low): 0.982 (inactive)
- normalized growth (S. cerevisiae deletion strains, locus YMR129W, active compounds read low): 0.989 (inactive)
- normalized growth (S. cerevisiae deletion strains, locus YMR205C, strain PFK2, active compounds read low): 0.967 (inactive)
- normalized growth (S. cerevisiae deletion strains, locus YMR223W, strain ubp8, active compounds read low): 0.938 (inactive)
- normalized growth (S. cerevisiae deletion strains, locus YMR231W, strain pep5, active compounds read low): 1.01 (inactive)
- normalized growth (S. cerevisiae deletion strains, locus YMR307W, strain GAS1, active compounds read low): 0.707 (inactive)
- normalized growth (S. cerevisiae deletion strains, locus YNL067W, strain RPL9B, active compounds read low): 0.897 (inactive)
- normalized growth (S. cerevisiae deletion strains, locus YNL071W, strain lat1, active compounds read low): 0.809 (active)
- normalized growth (S. cerevisiae deletion strains, locus YNL153C, strain GIM3, active compounds read low): 0.936 (inactive)
- normalized growth (S. cerevisiae deletion strains, locus YNL183C, strain NPR1, active compounds read low): 0.858 (inactive)
- normalized growth (S. cerevisiae deletion strains, locus YNL209W, strain ssb2, active compounds read low): 0.95 (inactive)
- normalized growth (S. cerevisiae deletion strains, locus YNL233W, strain BNI4, active compounds read low): 0.832 (active)
- normalized growth (S. cerevisiae deletion strains, locus YNL248C, strain rpa49, active compounds read low): 0.862 (active)
- normalized growth (S. cerevisiae deletion strains, locus YNL250W, strain rad50, active compounds read low): 0.978 (inactive)
- normalized growth (S. cerevisiae deletion strains, locus YNL271C, strain bni1, active compounds read low): 0.955 (inactive)
- normalized growth (S. cerevisiae deletion strains, locus YNL298W, strain CLA4, active compounds read low): 0.925 (inactive)
- normalized growth (S. cerevisiae deletion strains, locus YNL307C, strain MCK1, active compounds read low): 0.576 (active)
- normalized growth (S. cerevisiae deletion strains, locus YNL322C, strain KRE1 (second series), active compounds read low): 0.888 (active)
- normalized growth (S. cerevisiae deletion strains, locus YNR049C, strain mso1, active compounds read low): 0.964 (inactive)
- normalized growth (S. cerevisiae deletion strains, locus YNR052C, strain pop2, active compounds read low): 0.98 (inactive)
- normalized growth (S. cerevisiae deletion strains, locus YOL006C, strain TOP1, active compounds read low): 0.463 (active)
- normalized growth (S. cerevisiae deletion strains, locus YOL012C, strain htz1): 0.544 (inactive)
- normalized growth (S. cerevisiae deletion strains, locus YOL147C, strain pex11, active compounds read low): 0.943 (inactive)
- normalized growth (S. cerevisiae deletion strains, locus YOR001W, strain rrp6, active compounds read low): 0.962 (inactive)
- normalized growth (S. cerevisiae deletion strains, locus YOR061W, strain CKA2, active compounds read low): 0.967 (inactive)
- normalized growth (S. cerevisiae deletion strains, locus YOR069W, strain VPS5, active compounds read low): 0.985 (inactive)
- normalized growth (S. cerevisiae deletion strains, locus YOR070C, strain gyp1, active compounds read low): 0.932 (inactive)
- normalized growth (S. cerevisiae deletion strains, locus YOR080W, strain dia2, active compounds read low): 1.02 (inactive)
- normalized growth (S. cerevisiae deletion strains, locus YOR083W, strain WHI5, active compounds read low): 0.928 (inactive)
- normalized growth (S. cerevisiae deletion strains, locus YOR106W, strain vam3, active compounds read low): 0.954 (inactive)
- normalized growth (S. cerevisiae deletion strains, locus YOR136W, strain idh2, active compounds read low): 0.948 (inactive)
- normalized growth (S. cerevisiae deletion strains, locus YOR144C, strain elg1, active compounds read low): 0.947 (inactive)
- normalized growth (S. cerevisiae deletion strains, locus YOR184W, strain ser1, active compounds read low): 0.756 (active)
- normalized growth (S. cerevisiae deletion strains, locus YOR231W, strain MKK1, active compounds read low): 0.909 (inactive)
- normalized growth (S. cerevisiae deletion strains, locus YOR265W, strain rbl2, active compounds read low): 0.987 (inactive)
- normalized growth (S. cerevisiae deletion strains, locus YOR270C, strain vph1, active compounds read low): 0.635 (active)
- normalized growth (S. cerevisiae deletion strains, locus YOR290C, strain snf2, active compounds read low): 0.857 (active)
- normalized growth (S. cerevisiae deletion strains, locus YOR316C, strain cot1, active compounds read low): 0.947 (inactive)
- normalized growth (S. cerevisiae deletion strains, locus YPL051W, strain arl3, active compounds read low): 0.957 (inactive)
- normalized growth (S. cerevisiae deletion strains, locus YPL078C, strain atp4, active compounds read low): 0.83 (active)
- normalized growth (S. cerevisiae deletion strains, locus YPL106C, strain sse1, active compounds read low): 0.926 (inactive)
- normalized growth (S. cerevisiae deletion strains, locus YPL240C, strain hsp82, active compounds read low): 0.973 (inactive)
- normalized growth (S. cerevisiae deletion strains, locus YPL241C, strain CIN2, active compounds read low): 0.977 (inactive)
- normalized growth (S. cerevisiae deletion strains, locus YPL256C, strain CLN2, active compounds read low): 0.881 (inactive)
- normalized growth (S. cerevisiae deletion strains, locus YPR119W, strain clb2, active compounds read low): 0.941 (inactive)
- normalized growth (S. cerevisiae deletion strains, locus YPR141C, strain kar3, active compounds read low): 0.967 (inactive)
- normalized growth (S. cerevisiae deletion strains, locus YPR163C, strain tif3, active compounds read low): 0.931 (inactive)
- normalized growth (S. cerevisiae deletion strains, locus YPR167C, strain met16, active compounds read low): 0.94 (inactive)
- normalized growth (S. cerevisiae deletion strains, strain wtn01, active compounds read low): 0.915 (inactive)
- normalized growth (S. cerevisiae strains, strain wild type, active compounds read low): 0.952 (inactive)
